RORg inh – ROR gamma (mouse) transcription inhibition; P51450; Drosophila S2 Gal4-RORgamma UAS-luciferase reporter, 20 h; Potency, µM (highest dose often 53.6 µM), without a hit: at the top dose activity change, negative = inhibition, usual class: inhibitors; 310,000 compounds, 5.4% hits; AID 2551; further: nearly all actives have a fitted effect of over 60% in size
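Luminescence from a UAS-regulated Photinus luciferase reporter in stably transfected Drosophila Schneider cells is measured; decreased signal marks ROR gamma inhibition. Fusion expression is induced by 700 uM copper sulfate for 20 hr.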
TDP1 cell CPT – DT40-hTDP1 cell growth loss with CPT; chicken DT40 Tdp1-/-;hTDP1 cells + 20 nM CPT, ATP luminescence, 48 h; Potency, µM (doses to about 46.2 µM), without a hit: top-dose activity change, negative = growth inhibition, most hits filed as inhibitors; AID 686979; 420,000 compounds, 12% hits; further: nearly all actives have a fitted effect of over 55% in size
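Chicken DT40 Tdp1-/- cells complemented with human TDP1, 400 cells/well, exposed to compounds plus 20 nM camptothecin for at least 48 h at 37 C; viability read as ATP content by CellTiter-Glo luminescence.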
TDP1 cell noCPT – qHTS for Inhibitors of human tyrosyl-DNA phosphodiesterase 1 (TDP1): qHTS in cells in absence of CPT; DT40 Tdp1-/- hTDP1 cells, no CPT, ATP luminescence, 48 h; Potency, µM (doses to about 46.2 µM), without a hit: top-dose activity change, negative = growth inhibition, most hits filed as inhibitors; 420,000 compounds, 15% hits; further: nearly all actives have a fitted effect of over 55% in size
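DT40 Tdp1-/-;hTDP1 cells, no CPT (DMSO vehicle only), 400 cells/well; compounds pin-transferred; ≥48 hr, 37 °C; CellTiter-Glo 30 min RT dark, luminescence read.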
ELG1 DNA repair – blocks ELG1-dependent DNA repair in HEK293T cells. HEK293T ELG1-luciferase reporter, luminescence, 16 h; DNA damage induced by 5-fluorouridine. Potency, µM (titrated, usually from 46.1 µM), for inactives: at the top dose activity change, negative = inhibition, most hits filed as inhibitors. 330,000 compounds, 2.3% hits. AID 504467; further: nearly all actives have a fitted effect of over 55% in size
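Reporter activity after DNA damage by 5-fluorouridine is monitored. Compound-treated cells incubate 16 hr at 37 °C, then ONE-Glo is added for 30 min before luminescence reading.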
ALOX12 inh – ALOX12 (human) lipoxygenase inhibition; P18054; purified 12hLO, xylenol orange hydroperoxide absorbance; Potency, µM (highest dose often 108 µM), inactives show at the highest dose activity change, negative = inhibition, actives largely listed as inhibitors; 580,000 compounds, 1.1% hits; AID 1671190
Target sequence (P18054 whole entry, looked up): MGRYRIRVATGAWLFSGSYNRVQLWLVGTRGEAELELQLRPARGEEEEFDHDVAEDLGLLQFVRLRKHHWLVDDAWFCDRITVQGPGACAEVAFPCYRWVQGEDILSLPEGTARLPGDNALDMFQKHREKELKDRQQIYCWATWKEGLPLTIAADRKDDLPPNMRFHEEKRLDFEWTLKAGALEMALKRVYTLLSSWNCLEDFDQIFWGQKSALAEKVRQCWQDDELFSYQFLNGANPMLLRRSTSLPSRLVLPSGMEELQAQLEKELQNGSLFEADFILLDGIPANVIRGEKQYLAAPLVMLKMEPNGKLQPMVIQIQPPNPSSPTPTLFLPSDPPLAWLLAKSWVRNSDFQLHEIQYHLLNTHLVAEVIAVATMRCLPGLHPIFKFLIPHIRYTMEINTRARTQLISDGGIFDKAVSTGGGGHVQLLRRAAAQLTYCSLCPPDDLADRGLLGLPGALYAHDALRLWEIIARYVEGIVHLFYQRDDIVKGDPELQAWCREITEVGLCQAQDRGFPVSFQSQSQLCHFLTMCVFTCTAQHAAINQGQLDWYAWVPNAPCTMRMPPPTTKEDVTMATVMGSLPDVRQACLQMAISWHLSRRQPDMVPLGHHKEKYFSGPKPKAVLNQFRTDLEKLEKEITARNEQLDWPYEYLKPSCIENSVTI
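Hydroperoxide product was detected by ferrous iron/xylenol orange as the 573 to 405 nm absorbance ratio. Arachidonic acid at 40 uM (final) was turned over for 30 min at room temperature by 150 nM human 12hLO, pH 7.0 Hepes buffer, after 15 min compound preincubation.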
Gal4-VP16 FLuc – counter-screen for ROR gamma inhibitors: Gal4-VP16 reporter; Potency, µM (highest dose often 53.6 µM), without a hit: at the highest dose activity, negative = inhibition, usual class: inhibitors; AID 2546; 310,000 compounds, 3.5% hits; Drosophila S2 Gal4-VP16 UAS-luciferase, luminescence, 20 h;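 further: Gal4-VP16 expression switched on by copper sulfate through the metallothionein promoter; nearly all actives have a fitted effect of over 50% in size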
Active calls of the source: *; ? = inconclusive; . = no result shown; [ ] = another dose, or the depositor's remark. Rows were chosen to be rich in hits. Some 15% of all compounds tested hit in one or more screens of this group. The call rests on the fitted dose curve; in most records, active means well fitted curve in the direction sought with a large enough effect; inconclusive means small, poorly fitted or top-dose-only effect, or another doubt; inactive means no such curve, though single readings can be large; an effect the other way counts as inactive or inconclusive. On the % scale 0 is the no-effect control and ±100 the full control effect; potency means the concentration at half of the fitted maximal effect.

SMILES	RORg inh	TDP1 cell CPT	TDP1 cell noCPT	ELG1 DNA repair	ALOX12 inh	Gal4-VP16 FLuc
Cc1c(C)c(C)c(S(=O)(=O)Nc2cc(Cl)ccc2C(=O)N(C)C)c(C)c1C	.	.	.	.	40µM*	.
CCOC(=O)C(=CNc1cc(C)nn1-c1ccc(C)cc1)C(=O)OCC	3%	23µM*	9.2µM*	13µM*	0%	8%
COCCn1c(=S)[nH]c2cc(C(=O)N3CCN(c4ccccc4OC)CC3)ccc2c1=O	14µM*	?	?	-14%	3%	?
COc1ccc(CNC(=O)C(C)n2ccc3cc(S(=O)(=O)N4CCCC4)ccc32)cc1OC (stereo not drawn)	.	0.29µM*	0.58µM*	.	5%	.
O=C(NCc1cccc(Cl)c1)c1ccc(-c2ccc(F)c(F)c2)c2ccoc12	.	?	?	.	8%	.
N#Cc1cccc(NC(=O)c2cc3c(s2)-c2ccc(Cl)cc2SC3)c1	.	26µM*	23µM*	.	?	.
Cc1ccc(C)c2nc3sc(C(=O)N4CCOCC4)c(N)c3cc12	31%	?	?	?	?	-12%
N#Cc1c(N)[nH]c(=S)c(C#N)c1-c1ccccc1	10µM*	21µM*	?	0%	?	?
Brc1ccc(Sc2cnc3ccccc3n2)cc1	34%	-11%	-22%	.	5%	17%
O=C(Cc1cccs1)N1CC[C@H]2COC(=O)N2c2cc(F)ccc2C1	.	.	.	.	-21%[176 µM]	.
CC(C)N(c1ccccc1)c1ccc(NC(=S)NCCN(C)C)cc1	1%	?	21µM*	?	-20%	-4%
CC(=O)c1ccc(NC(=S)NCCc2ccccn2)cc1	?	-4%	-16%	?	-25%	-23%
O=C(Nc1cccc([N+](=O)[O-])c1)Nc1cccs1	36%	23µM*	?	-27%	?	1%
COc1cccc(F)c1-c1nc(C)c(C(=O)Nc2ccc(NC(C)=O)cc2)s1	.	.	.	.	0%	.
COc1cccc(NC(=O)C2CCC(CNS(=O)(=O)c3cccs3)CC2)c1 (stereo not drawn)	9%	-10%	?	-13%	?	-16%
CN(C)CCCN1C(=O)CSC1c1ccc(Br)cc1 (stereo not drawn)	.	.	.	.	-6%	.
C=C(C)CN1CCN(c2nc3c(c(=O)[nH]c(=O)n3C)n2Cc2cccc3ccccc23)CC1	.	.	.	.	-21%	.
CCn1nc(C)cc1C(=O)OCC(=O)c1ccc(Cl)cc1	7%	-15%	-18%	-5%	?	9%
O=C(O)c1cccc(N/N=C/c2cc(Br)cc(Br)c2O)c1	?	-1%	-3%	?	45µM*	-17%
Cc1cc(N2CCC(C)CC2)nc(-c2ccccc2O)n1	7%	-25%	-16%	-1%	2%	-5%
CN(C)c1ccc(C(=S)N2CCCCCC2)cc1	20µM*	?	16µM*	?	40µM*	-21%
O=C(Cc1cccs1)N/N=C/C(Br)=C/c1ccccc1	?	?	?	?	19%	?
O=C(O)c1ccc(/C=C/C(=O)c2cc(Cl)ccc2Cl)cc1	.	.	.	.	-43%	.
O=C(Cc1ccc(N(Cc2ccc(F)cc2)C(=O)c2ccco2)cc1)NCC1CC1	.	.	.	.	22%	.
Cc1cc(-c2cccc(OC(C)C)c2)cnc1-n1cnnc1	.	.	.	.	33%	.
OC(COc1cccc2ccccc12)CN1CCN(c2ccc(Cl)cc2)CC1 (stereo not drawn)	16%	?	23µM*	11%	-6%	1%
C/C(=C(\CCOC(=O)c1ccccc1)SS/C(CCOC(=O)c1ccccc1)=C(/C)N(C=O)Cc1cnc(C)nc1N)N(C=O)Cc1cnc(C)nc1N	.	27µM*	?	.	.	.

Bioassay records as filed in PubChem BioAssay.
